Eleven compounds from PubChem BioAssay (NCATS) can be followed below.

Records with an inconclusive call do not appear. The source made the active and inactive calls. Calls follow the shape of the dose curve; as a rule, active = well fitted cell-killing curve with a large enough effect; inconclusive = small, poorly fitted or top-dose-only effect; inactive = flat fitted curve, though single readings scatter.

This experiment in a line: MultiTox-Fluor Cytotoxicity Assay - LYMP1-001 - Live Cells (AID 947). Conditions: LYMP1-001 lymphoblastoid cells, live-cell protease fluorescence viability; series mostly up to 92.2 µM. An excerpt: NIH Chemical Genomics Center [NCGC]
NIH Molecular Libraries Screening Centers Network [MLSCN]
National Institutes of Environmental Health Sciences [NIEHS]
National Toxicology Program [NTP]
We have developed a 1536-well cell-based assay for quantitative high throughput screening (qHTS) against a number of cell lines to determine in vitro cytotoxicity of small molecules. This particular assay uses a human lymphoblastoid cell line (LYMP1-001) purchased from Coriell Institute.
NCGC Assay Protocol Summary:
The MultiTox-Fluor Cytotoxicity Assay (Promega) is a homogeneous method to simultaneously measure the relative number of live and dead cells in culture by detecting changes in cell membrane integrity. There are two fluorogenic peptide substrates in the assay reagent. Viable cells are determined when the cell-permeant substrate (GF-AFC) enters the cell and is cleaved by protease from live cells resulting in liberated fluorophore. This live-cell protease activity restricted to viable cells is proportional to cell number. The dead cells are determined by using fluorogenic cell-impermeant peptide substrate (bis-AAF-R110) which cleaved by dead cell proteases leaking from damaged cell membrane.
Using the MultiTox-Fluor Cytotoxicity Assay, the relative number of live cells was measured in the lymphoblastoid cell line with complete culture medium following compound treatment for 16 hours. The assay was performed in opaque black Kalypsys 1536-well plates. In the screen, tetraoctylammonium bromide was used as positive control. Library compounds were measured for their ability to cause acute toxicity in the cell line, as reflected by a decrease in live cell protease activity, in a concentration-dependent manner. […] AC50 values were determined from concentration-response data modeled with the standard Hill equation.
qHTS protocol for MultiTox-Fluor Cytotoxicity assay
[Step] [Parameter] [Value] [Description]
1. Reagent; 5 uL; 2500 lymphoblastoid cells/well
2. Time; 5 hr; 37 C incubation
4. Controls; 23 nL; Tetraoctylammonium bromide 6.4pM to 92 uM
5. Time; 16 hr; 37 C incubation
6. Reagent; 5 uL; MuliTox-Fluor Assay reagent
7. Time; 60 min; Room Temperature
8. Detection; live-cell fluorescence (Ex/Em=405/510); EnVision plate reader
Keywords: cell viability, cytotoxicity, lymphoblastoid cell line, fluorescence, NTPHTS, NTPHTS_NCGC, NIEHS, EPA, DSSTox, MLSMR, MLSCN, NIH Roadmap, qHTS, NCGC
Take `CN(C)CCC(c1ccccc1)c1ccccn1` (stereo unspecified): the result was inactive.
`CCCCC1C(=O)N(c2ccccc2)N(c2ccccc2)C1=O`: the outcome was inactive.
For `CC(=O)O[C@]1(C(C)=O)CC[C@H]2[C@@H]3C=C(Cl)C4=CC(=O)[C@@H]5C[C@@H]5[C@]4(C)[C@H]3CC[C@@]21C` the value was “inactive”; for `O=c1c(O)c(-c2ccc(O)cc2)oc2cc(O)cc(O)c12`, “inactive”.
For `CC(=O)c1ccc(S(=O)(=O)NC(=O)NC2CCCCC2)cc1` the value was “inactive”; for `O=c1c(-c2ccc(O)cc2)coc2cc(O)ccc12`, “inactive”; for `CCCNC(=O)NS(=O)(=O)c1ccc(Cl)cc1`, “inactive”.
As for `O=C(O)Cc1cccc2ccccc12`, the entry is “inactive”; as for `O=c1[nH]cnc2c1ncn2[C@H]1CC[C@@H](CO)O1`, “inactive”; as for `CCn1cc(C(=O)O)c(=O)c2ccc(C)nc21`, “inactive”.
As to `O=C(O)c1cc(O)c2c(c1)C(=O)c1cccc(O)c1C2=O`, the result was inactive.
